# Experimental data taken from PubChem BioAssay.
# Activity calls are given as the source filed them.
# How the values were obtained:
# [1] = system: Human papillomavirus type 1a protein E7 (residues 44-93); experiment: small molecules binding HPV E7 44-93 – biochemical, small-molecule microarray, residues 44-93, 635 nm fluorescence, primary screen (AID 1108); conditions: fluorescence 635 nm, higher = more signal;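 further: E7 fragment applied at 1 µg/mL in TBST for 1 h at 4 C; score combines spot fluorescence with its signal to noise ratio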
# [2] = hepatitis C replication reporter changes, two-sided – Huh7 cells, luciferase reporter, HCV replication inhibitor project, primary screen (AID 1109); conditions: Huh7 HCV replicon luciferase reporter, 48 h; higher = more signal;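 further: huh7 hepatoma cells harbouring a luciferase neomycin HCV replicon reporter; luciferase luminescence as measure of HCV replicon replication; test concentration not given here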
# [3] = molecular target: Left-right determination factor 2 (Homo sapiens) (UniProt O00292); experiment: small molecules binding LEFTY2 protein – biochemical, small-molecule microarray, 635 nm fluorescence scan, primary screen (AID 1110); conditions: higher = more signal
# [4] = molecular target: Calmodulin-1 (Homo sapiens) (UniProt P0DP23); experiment: small molecules binding calmodulin-1 with EGTA – biochemical, small-molecule microarray, Cy5-labelled CALM1, profiling panel (AID 1111); conditions: Cy5-CALM1 binding fluorescence, higher = more signal;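 further: labelled calmodulin applied in Tris saline Tween buffer holding calcium plus EGTA and DTT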
# [5] = molecular target: Calmodulin-1 (Homo sapiens) (UniProt P0DP23); experiment: small molecules binding Ca-loaded calmodulin-1 – biochemical, small-molecule microarray, Cy5-labelled CALM1, plus calcium, artefact control for SMM control-protein annotation, profiling panel (AID 1112); conditions: Cy5-CALM1 binding fluorescence, higher = more signal;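 further: score merges spot fluorescence with signal to noise from triplicate slides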
# [6] = probe aWnt5a binding to arrayed compounds – biochemical, biotinylated probe, 635/667 nm fluorescence, primary screen (AID 1113); conditions: small-molecule microarray, higher = more signal;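 further: score merges 667 nm fluorescence intensity with signal-to-noise per printed feature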
# [7] = probe aShh binding to arrayed compounds – biochemical, biotinylated probe, 635/667 nm fluorescence, primary screen (AID 1114); conditions: small-molecule microarray, higher = more signal;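 further: probe is biotin-labelled aShh protein from a stem cell growth factor screen; measures binding of labelled protein to compounds printed on the slide; score merges feature fluorescence at 667 nm with signal-to-noise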
# [8] = probe aNog binding to arrayed compounds – biochemical, biotinylated probe, 635/667 nm fluorescence, primary screen (AID 1115); conditions: small-molecule microarray, higher = more signal;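 further: probe is biotinylated aNog protein used at 0.15 µg/mL for 1 h at 4 C; z-score combines 667 nm fluorescence of each spot with its signal to noise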
# [9] = molecular target: Torsin-1A-interacting protein 1 (Homo sapiens) (UniProt Q5JTV8); experiment: compound microarray binding of lysate hLAP1 – cell lysate, small-molecule microarray, COS7 lysate, 635/667 nm fluorescence, primary screen (AID 1116); conditions: 635 nm fluorescence, higher = more signal
# [10] = molecular target: Alpha-bungarotoxin (Bungarus multicinctus) (UniProt P60615); experiment: compounds binding labelled alpha-BTX control protein – biochemical, small-molecule microarray, Alexa647 label, 635/667 nm fluorescence, artefact control for SMM control protein annotation, profiling panel (AID 1117); conditions: alpha-BTX-A647 binding fluorescence, higher = more signal
# Albumin (Bos taurus) = Albumin (Bos taurus) (UniProt P02769); experiment: compounds binding labelled BSA control protein – biochemical, small-molecule microarray, Alexa647 label, 635/667 nm fluorescence, artefact control for SMM control protein annotation, profiling panel (AID 1118); conditions: BSA-A647 binding, fluorescence 635 nm, higher = more signal;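 further: score merges 667 nm emission intensity and signal-to-noise per printed compound spot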
# [11] = probe aXIP binding to arrayed compounds – biochemical, NeuroSMM set, 635/667 nm fluorescence, primary screen (AID 1119); conditions: small-molecule microarray, higher = more signal, called active from +8 up or from −8 down;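 further: probe is the protein aXip251-270 applied at 1 µg/mL to compound-printed slides; binding of probe to printed compounds measured as 667 nm fluorescence plus signal to noise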
# [12] = probe aNOTCH3 binding on compound microarray – biochemical, small-molecule microarray, 635/667 nm fluorescence, primary screen (AID 1120); conditions: higher = more signal;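 further: probe is a biotin-tagged antibody raised against NOTCH3 rather than NOTCH3 protein; score merges spot fluorescence near 667 nm with spot signal to noise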
# [13] = probe aNOTCH2 binding on compound microarray – biochemical, small-molecule microarray, 635/667 nm fluorescence, primary screen (AID 1121); conditions: higher = more signal;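 further: score merges feature fluorescence read at 667 nm with its signal to noise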
# [14] = molecular target: Carbonic anhydrase 2 (Homo sapiens) (UniProt P00918); experiment: compounds binding carbonic anhydrase 2 – biochemical, small-molecule microarray, Alexa647-labelled CAII, profiling panel (AID 1122); conditions: CAII-A647 binding fluorescence, higher = more signal
# [15] = COS7 lysate on small-molecule microarray, probe aHis, 635 nm (AID 1123); conditions: COS7 cell lysate, fluorescence, higher = more signal;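 further: z-score combines 667nm fluorescence intensity with signal-to-noise per printed compound spot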
# [16] = probe aLAP1 signal on lysate-treated microarray – cell lysate, small-molecule microarray, COS7 lysate, primary screen (AID 1124); conditions: probe aLAP1, fluorescence, higher = more signal;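 further: lysate comes from COS7 cells expressing LAP1 and is applied at 0.3 µg/mL; score merges spot fluorescence near 667 nm with signal-to-noise over triplicate slides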
# Sam68 (KHDRBS1) = experiment: compounds binding KHDRBS1 protein – biochemical, small-molecule microarray, 635 nm fluorescence, primary screen (AID 1125); conditions: higher = more signal;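 further: score merges 667 nm channel intensity with signal to noise over triplicate slides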
# [17] = system: Chordin-like protein 2 (CHRDL2); experiment: compounds binding chordin-like 2 – biochemical, small-molecule microarray, 635 nm fluorescence, primary screen (AID 1126); conditions: fluorescence 635 nm, higher = more signal;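 further: printed compound slides probed with Chrdl2 protein at 4 µg/mL for 1 h at 4 C; score merges 667 nm emission intensity with signal to noise over three replicate slides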
# [18] = molecular target: Concanavalin-A (Canavalia ensiformis) (UniProt P02866); experiment: compounds binding concanavalin A lectin – biochemical, small-molecule microarray, Alexa647 label, 635 nm, artefact control for SMM control protein annotation, primary screen (AID 1127); conditions: ConA-A647 binding fluorescence, higher = more signal;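 further: z combines 667 nm emission intensity with signal-to-noise across three replicate slides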
# Chain of Concanavalin-A (Canavalia ensiformis) (P02866 whole entry, looked up): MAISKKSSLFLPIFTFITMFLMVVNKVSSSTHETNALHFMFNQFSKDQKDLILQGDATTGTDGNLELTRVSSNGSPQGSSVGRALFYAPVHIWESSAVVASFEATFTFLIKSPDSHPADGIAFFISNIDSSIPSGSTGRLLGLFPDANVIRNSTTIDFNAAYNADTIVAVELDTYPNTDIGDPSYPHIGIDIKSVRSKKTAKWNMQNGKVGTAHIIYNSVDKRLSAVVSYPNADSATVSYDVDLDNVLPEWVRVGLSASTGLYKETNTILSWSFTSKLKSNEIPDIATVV
# Chain of Albumin (Bos taurus) (P02769 whole entry, looked up): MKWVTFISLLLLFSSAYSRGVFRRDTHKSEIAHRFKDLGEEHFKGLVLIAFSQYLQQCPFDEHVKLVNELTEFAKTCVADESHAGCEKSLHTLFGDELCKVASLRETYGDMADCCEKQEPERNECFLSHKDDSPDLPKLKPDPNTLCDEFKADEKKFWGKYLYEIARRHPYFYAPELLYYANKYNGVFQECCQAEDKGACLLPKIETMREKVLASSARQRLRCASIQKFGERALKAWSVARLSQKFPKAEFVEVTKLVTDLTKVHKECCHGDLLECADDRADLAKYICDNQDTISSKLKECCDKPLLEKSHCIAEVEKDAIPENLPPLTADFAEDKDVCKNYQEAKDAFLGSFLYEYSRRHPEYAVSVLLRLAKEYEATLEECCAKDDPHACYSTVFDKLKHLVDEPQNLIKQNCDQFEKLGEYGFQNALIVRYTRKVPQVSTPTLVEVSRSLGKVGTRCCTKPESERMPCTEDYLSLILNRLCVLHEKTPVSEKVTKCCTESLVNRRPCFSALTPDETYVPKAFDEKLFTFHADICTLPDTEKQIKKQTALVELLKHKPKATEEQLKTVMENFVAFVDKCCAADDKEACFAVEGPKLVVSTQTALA
# Chain of Alpha-bungarotoxin (Bungarus multicinctus) (P60615 whole entry, looked up): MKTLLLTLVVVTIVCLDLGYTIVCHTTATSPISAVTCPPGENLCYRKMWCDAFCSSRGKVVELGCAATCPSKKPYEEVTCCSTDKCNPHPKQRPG
# Chain of Torsin-1A-interacting protein 1 (Homo sapiens) (Q5JTV8 whole entry, looked up): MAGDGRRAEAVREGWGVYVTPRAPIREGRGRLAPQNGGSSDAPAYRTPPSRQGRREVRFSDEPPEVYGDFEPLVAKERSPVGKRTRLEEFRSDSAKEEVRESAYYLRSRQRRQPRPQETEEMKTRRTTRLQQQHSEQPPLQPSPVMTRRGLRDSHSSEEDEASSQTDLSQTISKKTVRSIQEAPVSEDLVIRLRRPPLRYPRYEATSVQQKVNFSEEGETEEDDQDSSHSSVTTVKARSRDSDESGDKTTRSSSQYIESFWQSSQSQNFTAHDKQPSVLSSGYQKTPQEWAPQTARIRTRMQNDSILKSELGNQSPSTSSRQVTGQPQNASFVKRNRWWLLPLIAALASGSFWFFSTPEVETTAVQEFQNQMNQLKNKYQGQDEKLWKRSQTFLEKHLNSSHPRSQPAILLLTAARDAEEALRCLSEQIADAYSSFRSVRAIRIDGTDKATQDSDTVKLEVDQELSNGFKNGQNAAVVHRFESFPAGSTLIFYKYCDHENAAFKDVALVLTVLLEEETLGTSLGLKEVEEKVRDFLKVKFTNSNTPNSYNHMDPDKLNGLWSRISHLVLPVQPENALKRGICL
# Chain of Left-right determination factor 2 (Homo sapiens) (O00292 whole entry, looked up): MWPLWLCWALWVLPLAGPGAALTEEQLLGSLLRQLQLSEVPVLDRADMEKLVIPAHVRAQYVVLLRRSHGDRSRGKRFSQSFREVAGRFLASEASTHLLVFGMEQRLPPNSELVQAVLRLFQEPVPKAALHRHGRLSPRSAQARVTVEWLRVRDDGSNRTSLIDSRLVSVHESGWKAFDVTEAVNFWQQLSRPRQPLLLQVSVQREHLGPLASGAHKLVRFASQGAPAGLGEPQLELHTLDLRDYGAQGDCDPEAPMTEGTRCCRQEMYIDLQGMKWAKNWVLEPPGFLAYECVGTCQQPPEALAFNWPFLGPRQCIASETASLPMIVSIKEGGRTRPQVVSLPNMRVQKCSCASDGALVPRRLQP
SMILES,composite z-score [1],z-score [2],composite z-score [3],composite z-score [4],composite z-score [5],composite z-score [6],composite z-score [7],composite z-score [8],composite z-score [9],composite z-score [10],composite z-score (Albumin (Bos taurus)),composite Z-score [11],composite z-score [12],composite z-score [13],composite z-score [14],composite z-score [15],composite z-score [16],composite z-score (Sam68 (KHDRBS1)),composite z-score [17],composite z-score [18]
Cc1ccc(S[C@]2(C(=O)NC3CC3)CC(=O)N(Cc3ccccc3)[C@@H]2c2ccc(CO)cc2)cc1,-0.269,-0.921,-1.19,-0.274,0.176,-0.197,-0.237,0.314,1.39,0.848,0.391,0.225 (inactive),-0.284,0.125,0.27,2.78,0.677,-0.664,-1.49,-0.788
NC(=O)NCC#Cc1ccc2c(c1)[C@]1(C(=O)N2)[C@H](C(=O)N2CCCCCCC2)[C@H]2C(=O)O[C@H](c3ccccc3)[C@H](c3ccccc3)N2[C@@H]1c1ccc(OCCO)cc1,1.18,-1.03,1.04,1.99,0.897,0.83,2.19,2.19,1.45,2.02,-0.946,-0.397 (inactive),1.29,0.683,0.336,1.6,0.864,1.32,1.09,0.987
N[C@@H](Cc1ccccc1)Cn1cc(-c2ccccc2)nn1,0.18,-0.65,-0.339,-0.197,-0.574,-0.027,-0.206,-0.329,0.119,0.588,0.656,-0.254 (inactive),0.0879,-0.053,-0.062,0.281,0.954,0.406,0.53,-0.109
COc1ccc(CCNC(=O)[C@@]2(c3ccc([N+](=O)[O-])cc3)CC(=O)N(CC34CC5CC(CC(C5)C3)C4)[C@@H]2c2ccc(CO)cc2)cc1,1.42,-3.38,0.614,0.581,0.084,-0.0202,0.2,-0.0281,0.299,0.155,-0.191,0.22 (inactive),0.0494,-0.0617,0.18,1.11,-0.291,1.09,0.647,1.12
COc1ccc(C(O)C2C=CC3C(=O)NC(=O)C3N2Nc2ccccn2)cc1OCc1ccccc1 (stereo not given),-0.156,-0.129,-0.0932,0.916,0.0805,-0.15,-0.0886,0.185,0.474,0.251,0.68,0.0296 (inactive),0.089,-0.0308,0.855,1.76,0.759,-0.255,0.0961,0.212
COC(=O)C1=CC(CCCO)=CC(C2CC2)N(Cc2sc3ccccc3c2Cl)C=C1C(=O)OC (stereo not given),1.44,-2.53,0.101,1.49,0.952,0.168,0.441,0.838,1.74,1.84,0.932,0.408 (inactive),0.224,-0.0209,0.817,1.55,1.01,1.3,-0.236,0.949
